The results in this text go back to the supplement of paper PMC11219838.

The structures appear in SMILES notation. A number with no mark means an inactive call.

The test system of the test is Meloidogyne hapla J2. The experiment in a line: proportion of mobile M. hapla J2 relative to DMSO control (fraction of DMSO control); higher = more viable, less nematicidal, active = 0.7 or less. As to conditions: 60 µM; 5 days; temperature: 20 °C. As for the experimental part:
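DODA library (846 commercial 1,3,4- and 1,2,4-oxadiazole compounds plus commercial nematicide controls) screened at a single dose of 60 µM (0.6% DMSO) in 96-well plates, two biological replicates. Read-outs: C. elegans N2 L1 survival/reproduction score at day 6, 20 °C (0: 0-10 worms, 1: 11-20, 2: 21-50, 3: >50, 4: overgrown/starved). C. elegans daf-2 dauer, D. dipsaci and M. hapla J2 mobility at day 5, 20 °C, and P. penetrans mobility at day 5, 20 °C, each relative to DMSO controls. M. hapla egg hatching at day 12, 25 °C, relative to the mean of 8 DMSO wells on the same plate.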
For `CNC(=O)O/N=C(\SC)C(=O)N(C)C` [oxamyl], the “proportion of mobile M. hapla J2” value is 0.936.

As for `O=C(NCCc1ncc(C(F)(F)F)cc1Cl)c1ccccc1C(F)(F)F` [fluopyram], the “proportion of mobile M. hapla J2” value is 0.653 (active).

In the case of `CC[C@H](C)[C@H]1O[C@]2(C=C[C@@H]1C)C[C@@H]1C[C@@H](C/C=C(\C)[C@@H](O[C@H]3C[C@H](OC)[C@@H](O[C@H]4C[C@H](OC)[C@@H](O)[C@H](C)O4)[C@H](C)O3)[C@@H](C)/C=C/C=C3\CO[C@@H]4[C@H](O)C(C)=C[C@@H](C(=O)O1)[C@]34O)O2.CO[C@H]1C[C@H](O[C@H]2[C@H](C)O[C@@H](O[C@@H]3/C(C)=C/C[C@@H]4C[C@@H](C[C@]5(C=C[C@H](C)[C@@H](C(C)C)O5)O4)OC(=O)[C@@H]4C=C(C)[C@@H](O)[C@H]5OC/C(=C\C=C\[C@@H]3C)[C@]54O)C[C@@H]2OC)O[C@@H](C)[C@@H]1O` [abamectin], the “proportion of mobile M. hapla J2” value was 1.03.

With `CC(C)NC(=O)N1CC(=O)N(c2cc(Cl)cc(Cl)c2)C1=O` [iprodione], the “proportion of mobile M. hapla J2” value was 1.03.
